Compound activity: PubChem BioAssay, The Scripps Research Institute Molecular Screening Center
An excerpt weighted towards active compounds, which were near 2.3% of everything screened.
CHO-K1 Ca ag: nonselective activator or artifact in parental CHO-K1 cells; Fluo-8 calcium fluorescence; scaled to maximal ATP response, vehicle zero; AID 602248; actives 0.48% (n = 360,000); activation, % at 3 µM; in the data active = activation above about 15%;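 also: untransfected CHO-K1 host cells lacking M1 receptor as counterscreen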
CHRM1 agonist: activates human CHRM1 receptor; P11229; CHO-K1 hM1, Fluo-8 calcium fluorescence, agonist mode; 0% DMSO, 100% acetylcholine EC100; activation, % at 3 µM; actives 0.33% (n = 360,000); AID 588814;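 active = activation above the run's mean compound activation plus 3 SD, cut at about 16% in these data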;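 also: peak over basal fluorescence ratio within a 140 s kinetic read after compound addition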
Target sequence (P11229 whole entry, looked up): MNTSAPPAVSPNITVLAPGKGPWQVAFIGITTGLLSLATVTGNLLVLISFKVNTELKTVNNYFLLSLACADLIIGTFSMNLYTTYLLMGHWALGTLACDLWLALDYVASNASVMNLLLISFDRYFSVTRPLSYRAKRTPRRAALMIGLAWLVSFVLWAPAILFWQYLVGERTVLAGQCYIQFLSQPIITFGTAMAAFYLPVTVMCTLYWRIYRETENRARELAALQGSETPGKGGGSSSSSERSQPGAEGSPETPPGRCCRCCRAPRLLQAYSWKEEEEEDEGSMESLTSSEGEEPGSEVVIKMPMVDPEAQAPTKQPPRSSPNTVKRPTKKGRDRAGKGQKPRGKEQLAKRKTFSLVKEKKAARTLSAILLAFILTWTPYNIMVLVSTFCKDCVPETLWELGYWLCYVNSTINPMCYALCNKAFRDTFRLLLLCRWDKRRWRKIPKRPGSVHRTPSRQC
M1 antag: human CHRM1 antagonism; P11229; CHO-K1 hM1, Fluo-8 calcium fluorescence, ACh EC80 antagonist; inhibition, % at 3 µM; actives 1.3% (n = 360,000);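 active = percent inhibition above its own plate's cutoff, namely the mean of that plate's compound wells plus 3 SD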;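 also: peak over basal fluorescence ratio during 140 s after agonist addition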
CHO-K1 Ca antag: counter-screen for M1 antagonists: effect in parental CHO-K1 cells | ATP-induced calcium, Fluo-8 fluorescence | inhibition, % at 3 µM | actives 0.6% (n = 360,000);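 active = inhibition above a per-plate cutoff, the plate's mean sample inhibition plus 3 SD, cut at about 24% in these data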
CHRM1 PAM: positive allosteric modulators of human M1 muscarinic receptor; P11229; CHO-K1 hM1, Fluo-8 calcium fluorescence, ACh EC20; 0% = ACh EC20, 100% = maximal ACh; activation, % at 3 µM; actives 0.088% (n = 360,000); AID 588819; in the data active = activation above about 19%, passing the limit was not always enough
CHO-K1 Ca PAM: counter-screen for M1 PAMs: effect in parental CHO-K1 cells. ATP EC20, Fluo-8 calcium fluorescence; 0% at ATP EC20, 100% at ATP max. activation, % at 3 µM. actives 0.02% (n = 360,000);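 active = activation above the run cutoff, the mean activation of all test compounds plus 3 SD, cut at about 40% in these data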;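 also: peak over basal fluorescence ratio in a 140 s read after ATP addition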
Large screens that a line does not name were inactive.

C[C@H](CO)N1C[C@H](C)[C@@H](CN(C)S(=O)(=O)c2cn(C)cn2)Oc2c(NS(=O)(=O)c3cccs3)cccc2C1=O	none
CCCc1nnn(S(=O)(=O)c2ccc([N+](=O)[O-])cc2)c1CCC	none
COc1ccc(CC(=O)N2CCC(CCC(=O)Nc3ccccc3)CC2)cc1	CHO-K1 Ca antag 23.9
O=C(COc1ccc2ccccc2c1)Nc1ccc(Cc2ccncc2)cc1	M1 antag 43.2, CHO-K1 Ca antag 24.8
Cc1cc(C)c(C#N)c(SCc2nnc(-c3ccccc3)o2)n1	M1 antag 23.6, CHO-K1 Ca antag 25.1
COc1ccccc1C(=O)Nc1cccc2c1CCCC2	none
OC(CNC1CCCc2ccccc21)COc1ccc2ccccc2c1 (centres undefined)	none
O=C(O)Cc1ccc(NC(=O)COc2ccc3ccccc3c2)cc1	none
CCc1ccc(O)c(N=Cc2cccc(C)c2O)c1	none
O=C(Nc1cccc(NC(=O)c2ccccc2Cl)c1)c1ccc([N+](=O)[O-])o1	CHO-K1 Ca ag 17
COc1cc(CNCc2ccccn2)ccc1OCc1ccc(Cl)cc1Cl	CHO-K1 Ca antag 25
Cc1ccc(S(=O)(=O)N2CCc3ccccc3C2)cc1C	none
O=C(C[n+]1cc(-c2ccccc2)n2c1CCCCC2)c1ccc(Cl)cc1	none
OCC1(Cc2ccccc2)CCN(C2CCN(c3ccccc3F)CC2)CC1	M1 antag 34.5
O=C(Nc1nnc(-c2ccc3c(c2)CCCC3)o1)C1COc2ccccc2O1 (centres undefined)	CHO-K1 Ca antag 25.5
COc1ccc(C(=O)Nc2ccc(CN3CCCCC3)cc2)cc1	none
CCn1cc(S(=O)(=O)CC(=O)Nc2cccc(C)c2)c2ccccc21	none
O=C(CNC1CCCC1)Nc1ccc(S(=O)(=O)N2CCCCC2)cc1	none
CCN(CC)CCN(Cc1cc2cc3c(cc2[nH]c1=O)OCO3)C(=S)NCCCOC	none
CC(C)(C)C(=O)/C=c1\s/c(=C\c2ccc(-c3ccc([N+](=O)[O-])cc3)o2)c(=O)n1CC(=O)NC(N)=O	CHO-K1 Ca ag 15.9, CHRM1 agonist 23.3, M1 antag 39.0, CHO-K1 Ca antag 26.5
OC1(c2cccc(C(F)(F)F)c2)CCN(c2ncnc3c2[nH]c2ccccc23)CC1	CHO-K1 Ca antag 25
CCOC(=O)C1CCCN(C(=S)NC2CCCCC2)C1 (centres undefined)	CHRM1 agonist 39.0
CCNc1nc(NC(C)C)nc(NC(C)(C)C)n1	M1 antag 33
COCc1nnc(NC(=O)c2ccc(OC)cc2OC)s1	none
COc1cccc(Nc2nc(C(N)Cc3ccc(F)cc3)cs2)n1 (centres undefined)	CHO-K1 Ca ag 15
Cc1oc(-c2ccccc2F)nc1CS(=O)(=O)CC(=O)NC1CCCC1	M1 antag 33.2
COc1ccc(C2NC(=O)c3ccccc3O2)cc1 (centres undefined)	none
CC(C)c1ccccc1OCC(=O)Nc1ccccc1C(=O)N1CCOCC1	none
O=C(NCc1ccc2c(c1)OCO2)C1CCCN(S(=O)(=O)c2cccnc2)C1 (centres undefined)	CHO-K1 Ca antag 47.5
COc1ccc(C(CC(=O)O)NC(=O)COc2cc(C)ccc2C)cc1OC (centres undefined)	none
CCN(CC)C(=O)C1c2ccccc2Oc2ccccc21	CHO-K1 Ca ag 27, CHRM1 agonist 18
CC(=O)N(c1ccccc1)C1CCCC1	none
CCN(CC)CC#CCC(O)(c1ccccc1)C1CCCCC1 (centres undefined)	CHO-K1 Ca ag 16.1, M1 antag 98.8
C[C@@]12C(=O)Nc3cc(F)c(F)cc3C(=O)N1[C@H]1c3ccccc3OC[C@@H]1[C@@H]2c1ccccc1	M1 antag 79
C(=C\c1ccccc1)/CN1CCN(Cc2nc(Cc3ccccc3)no2)CC1	M1 antag 43
CCn1cc(C(=O)NCCCN2CCC(C)CC2)c(=O)c2cc(S(=O)(=O)N(C)C3CCCCC3)ccc21	M1 antag 38
CC(C)(C)NC(=O)c1ccccc1-c1nc2ccccc2s1	CHO-K1 Ca ag 33.5, CHRM1 agonist 18.0
CC1(c2ccc(OC(F)F)cc2)NC(=O)N(CC(=O)Nc2ccccc2)C1=O (centres undefined)	CHO-K1 Ca ag 46, CHRM1 agonist 46, M1 antag 26
CCOC(=O)C1CCCN(C(=S)Nc2ccc(S(=O)(=O)N3CCOCC3)cc2)C1 (centres undefined)	CHRM1 agonist 62.6, M1 antag 53.6
